From PubChem
Pf Dd2 growth: Plasmodium falciparum Dd2 growth inhibition | P. falciparum Dd2 growth, SYBR Green, 72 h | 120,000 compounds, 4.3% hits | Potency, µM (series often up to 28.9 µM), without a hit: top-dose activity, negative = inhibition, hits mostly inhibitors; active = well fitted inhibition curve with a large enough effect;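 also: plate controls were DMSO vehicle for no effect and reference drug for full effect; nearly all actives have a fitted effect of over 65% in size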
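Infected erythrocytes (Dd2, 0.3% parasitemia, 2.5% hematocrit final) are added to compound in RPMI-1640/Albumax II medium, grown 72 h at 37C in low oxygen, then lysed with saponin/Triton-X containing SYBR Green and read by fluorescence.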
Numbers without * were called inactive; ! = a repeat was not active; [ ] = another dose, or the depositor's remark. Many of the other results were omitted from the sample, so hits are more common in it than they were. Potency is read from the fitted curve at half-maximal effect.

For CC(C)c1ccc(Nc2c(-c3ccccn3)nc3ccccn23)cc1 the results were Pf Dd2 growth 4.5µM*.
For CN1C(=O)C2(CCN(Cc3cncs3)C2)c2ccccc21 (configuration not stated) the results were Pf Dd2 growth inactive.
`COc1ccccc1C(=O)N1CCC(C(=O)O)(c2ccccc2)CC1` gave Pf Dd2 growth 4%.
Screening CCNC(=O)[C@@H]1C[C@H](N)CN1S(=O)(=O)c1cc(C)cc(C)c1 returned Pf Dd2 growth -17%.
Screening CC(=O)Nc1ccc(CN2CCC3(CC2)CC(=O)c2ccccc2O3)cc1 returned Pf Dd2 growth inactive.
`Cn1ccc(C(=O)N2CCCC(CCc3ccccc3C(F)(F)F)C2)n1` (configuration not stated) gave Pf Dd2 growth -7%.
CCC[C@H]1CN(CCCOc2ccc(C(N)=O)cc2)C[C@@H]1NC(C)=O was read as Pf Dd2 growth 2%.
For CCOc1ccc(CN(CCc2ccc3c(c2)OCO3)Cc2cccc(OC)c2)cc1 the results were Pf Dd2 growth -1%.
For O=C(c1ccc2cc[nH]c2c1)N1CCCC(Cc2noc(-c3ccccc3)n2)C1 (configuration not stated) the results were Pf Dd2 growth inactive.
For CCOC(=O)CSc1ccc2nnc(CCNS(=O)(=O)c3ccccc3)n2n1 the results were Pf Dd2 growth -10%.
`CCN(Cc1ccccc1)Cc1c(O)ccc2c(=O)c(-c3ccccc3Cl)c(C(F)(F)F)oc12` gave Pf Dd2 growth 8.9µM*.
Screening COCCCNC(=O)C1c2ccccc2CC(=O)N1Cc1ccccc1 (configuration not stated) returned Pf Dd2 growth -6%.
For CCOc1ccc(CC(=O)N2CCC(n3cc(-c4nc(C(C)C)no4)nn3)C2)cc1 (configuration not stated) the results were Pf Dd2 growth inactive.
`Cc1nn2c(c1-c1ccccc1-c1ccccc1)N(C(=O)c1cccnc1)CCC2` gave Pf Dd2 growth inactive.
COc1ccc(-c2nc3cc(C)ccc3cc2CN2CCN(C)C(=O)C2)cc1OC was read as Pf Dd2 growth 7.9µM*.
COCCOc1ccc2c(n1)CCN(C(=O)c1cccnc1)C2 was read as Pf Dd2 growth 29%.
For CN1CC(=O)N(c2ccccc2)Cc2c(NCCc3ccc(Cl)cc3)ncnc21 the results were Pf Dd2 growth inactive.
Screening CCOC(=O)C1CCCN(c2c(C(=O)c3ccc(C)cc3)cnc3ccc(OCC)cc23)C1 (configuration not stated) returned Pf Dd2 growth 11µM*.
O=C(Cn1cccc1-c1nc(-c2ccccc2)no1)NCc1ccc(Cl)cc1 was read as Pf Dd2 growth 0%.
`O=C(Cc1c[nH]c2ncc(-c3ccsc3)cc12)N1CCOCC1` gave Pf Dd2 growth 23%[44.1 µM].
`N#Cc1cccc(C(=O)NC2CCc3n[nH]c(=O)n3CC2)c1` (configuration not stated) gave Pf Dd2 growth inactive.
For CCCNc1cc(N2CCC(CCC(=O)N3CCN(c4ccccc4F)CC3)CC2)ncn1 the results were Pf Dd2 growth 11µM*.
`Cc1cc(C(=O)NCC2(COc3ccccc3)C[C@@H](O)[C@@H](O)C2)n(C)n1` (some centres not stated) gave Pf Dd2 growth -6%[44.1 µM].
O=C(c1ccccc1F)N1CCC2(CC1)SCC(=O)N2c1ccc(Cl)cc1 was read as Pf Dd2 growth inactive.
For CC(C)C1=NOC2(CCN(C(=O)c3ccccc3F)CC2)C1 the results were Pf Dd2 growth -5%[44.1 µM].
Screening O=C(NC1CC1)c1ccccc1OC1CN(Cc2ccc(F)cc2)C1 returned Pf Dd2 growth -20%.
Screening COc1ccc(C2Cn3cnc(C(=O)N4CCC(C(=O)Nc5ccccc5OC)CC4)c3CO2)cc1 (configuration not stated) returned Pf Dd2 growth 10µM*.
COc1ccc(CNS(=O)(=O)c2cc3c(cc2Cl)NC(=O)CO3)cc1 was read as Pf Dd2 growth 38%[0.594 µM].
Cc1ccc(CN2CCCOCCNC(=O)[C@@H]3CCCC[C@@H]32)s1 was read as Pf Dd2 growth 5µM*.
CN1CCOC[C@H]1c1ncc(-c2ccc(F)cc2F)[nH]1 was read as Pf Dd2 growth inactive.
For Cc1sc2cc(C(=O)NC(C)C)[nH]c2c1CN1CCCCC1 the results were Pf Dd2 growth inactive.
`O=C(c1ccc(F)cc1F)N1CCC(n2cnnc2C2CC2)CC1` gave Pf Dd2 growth 12%.
Cc1cc(F)ccc1NC(=O)CCC1CCCN(C(=O)CC2=CCCCC2)C1 (configuration not stated) was read as Pf Dd2 growth 5%.
`CCOC(=O)c1c(NC(=O)c2ccc(S(=O)(=O)N3CCC(C)CC3)cc2)sc2c1CCN(C)C2` gave Pf Dd2 growth 8.9µM*.
For COc1ccc(Cn2c(C3CCN(C(=O)c4ccc(F)cc4Cl)CC3)n[nH]c2=O)cc1 the results were Pf Dd2 growth inactive.
COCCn1c(C)cnc1CCN was read as Pf Dd2 growth 15%.
`O=C1NC2(CCN(Cc3ccc(OC(F)(F)F)cc3)C2)COc2ccccc21` (configuration not stated) gave Pf Dd2 growth 9%.
`COc1ccc(C(=O)N2CCCC(c3nc(-c4cccnc4)no3)CCNC(=O)CC2)c(OC)n1` (configuration not stated) gave Pf Dd2 growth inactive.
`Cc1ccc(CSC2=Nc3ccccc3C3=NC(CC(=O)NCc4cccs4)C(=O)N23)c(C)c1` (configuration not stated) gave Pf Dd2 growth 13%.
`Fc1ccc(Nc2c3c(nc4ccccc24)CCC3)cc1` gave Pf Dd2 growth -11%.
For O=C(c1cccc(Cl)c1)N1CCC2(CC1)CC(Cc1ccccc1)=NO2 the results were Pf Dd2 growth -14%.
COc1cc(N2C(=O)CSC23C(=O)N(Cc2ccc(C)cc2)c2ccccc23)cc(OC)c1OC (configuration not stated) was read as Pf Dd2 growth -18%.
CN(C)c1ccc(C(=O)N[C@H]2C[C@@H](c3nc(-c4ccc5c(c4)OCO5)no3)N(C)C2)cc1 was read as Pf Dd2 growth inactive.
For O=C(CCc1ccccc1)N1CC[C@H]2COC(=O)N2c2cc(F)ccc2C1 the results were Pf Dd2 growth -12%[44.1 µM].
`O=c1[nH]c(C2CCN(Cc3ccc(-c4cccnc4)cc3)CC2)nc2ccc(F)cc12` gave Pf Dd2 growth 4.5µM*!.
`CCNC(=O)c1ccc(-n2c(-c3ccccc3)cc3c2CCCCC3)cc1` gave Pf Dd2 growth -2%.
`CCOCc1nc(C2CCCN(C(=O)c3ccc(OC)cc3)C2)no1` (configuration not stated) gave Pf Dd2 growth inactive.
Screening COc1cc(Cl)ccc1C(=O)NC1CCN(c2cc(C(F)(F)F)nc(C)n2)CC1 returned Pf Dd2 growth 5µM*.
`Cc1nc2c(c(C)nn2-c2ccccc2)c(C)c1CCC(=O)NCc1ccccc1` gave Pf Dd2 growth -27%.
`CCN(C(=O)Cn1c(=O)n(-c2ccccc2)c(=O)c2ccc(C(=O)NCc3ccc4c(c3)OCO4)cc21)c1cccc(C)c1` gave Pf Dd2 growth 7.1µM*.
`O=C(NCc1ccccc1)N1CCCC(c2nc(CCOc3ccc(F)cc3)no2)C1` (configuration not stated) gave Pf Dd2 growth inactive.
